Test results published in the supplement of paper PMC11732987, “Enantioselective OTUD7B fragment discovery through chemoproteomics screening and high-throughput optimisation” (Communications Chemistry, 2025).

Key:
Test in all cases: log2 ratio of Biotin-Ahx-Ub-VS probe labelling (fragment/DMSO); higher = less target engagement (more negative = stronger competition), active = hit call of the paper (q ≤ 0.05, log2 ratio ≤ -1)
Details in all cases: compound concentration: 200 uM; treatment time: 3 h
USP34 = USP34 (UniProt Q70CQ2)
Outline: (§1)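 Average log2 ratios of fragment over vehicle were obtained by unpaired t-test from global-median-normalised Spectronaut label-free quantities. Proteins with ≥2 unique peptides were included. HEK293T lysate (495 µg per sample) was treated in triplicate with fragment at 200 µM or vehicle for 3 h, then with Biotin-Ahx-Ub-VS at 0.5 µM final for 1 h, and labelled DUBs were NeutrAvidin-enriched and run by diaPASEF LC-MS/MS.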

USP36 = target: T1, USP36 (UniProt Q9P275)
T1 sequence (whole entry): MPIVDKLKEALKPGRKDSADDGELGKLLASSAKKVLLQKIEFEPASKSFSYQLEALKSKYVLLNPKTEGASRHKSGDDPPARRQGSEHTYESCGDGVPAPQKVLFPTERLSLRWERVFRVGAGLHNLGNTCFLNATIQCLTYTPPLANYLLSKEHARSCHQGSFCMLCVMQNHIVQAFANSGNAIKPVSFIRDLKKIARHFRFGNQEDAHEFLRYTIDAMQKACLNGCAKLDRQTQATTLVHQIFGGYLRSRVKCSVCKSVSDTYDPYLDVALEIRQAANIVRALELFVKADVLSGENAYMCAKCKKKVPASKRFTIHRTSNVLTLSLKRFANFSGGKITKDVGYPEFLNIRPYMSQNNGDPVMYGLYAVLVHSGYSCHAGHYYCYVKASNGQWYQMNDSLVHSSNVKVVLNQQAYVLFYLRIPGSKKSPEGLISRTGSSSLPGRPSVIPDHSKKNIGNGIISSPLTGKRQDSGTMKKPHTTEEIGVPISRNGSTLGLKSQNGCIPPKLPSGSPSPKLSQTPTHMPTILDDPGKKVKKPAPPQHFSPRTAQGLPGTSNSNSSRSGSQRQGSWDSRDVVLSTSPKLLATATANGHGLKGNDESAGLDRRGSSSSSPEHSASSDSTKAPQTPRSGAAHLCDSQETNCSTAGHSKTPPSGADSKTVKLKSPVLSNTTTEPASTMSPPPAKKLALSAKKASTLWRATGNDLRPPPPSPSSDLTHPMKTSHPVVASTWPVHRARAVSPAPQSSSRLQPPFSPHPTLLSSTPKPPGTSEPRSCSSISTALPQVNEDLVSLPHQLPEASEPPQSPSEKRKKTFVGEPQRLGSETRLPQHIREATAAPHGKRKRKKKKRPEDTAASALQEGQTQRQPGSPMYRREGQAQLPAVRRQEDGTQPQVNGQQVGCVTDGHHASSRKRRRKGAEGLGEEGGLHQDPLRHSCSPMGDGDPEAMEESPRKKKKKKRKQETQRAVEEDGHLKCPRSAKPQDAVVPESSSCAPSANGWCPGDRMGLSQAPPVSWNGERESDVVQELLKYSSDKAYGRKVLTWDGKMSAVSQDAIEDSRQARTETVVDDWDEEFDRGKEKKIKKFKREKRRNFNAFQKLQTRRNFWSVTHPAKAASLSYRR
Outline: as §1

USP38 = target: T2, USP38 (UniProt Q8NB14)
T2 sequence (whole entry): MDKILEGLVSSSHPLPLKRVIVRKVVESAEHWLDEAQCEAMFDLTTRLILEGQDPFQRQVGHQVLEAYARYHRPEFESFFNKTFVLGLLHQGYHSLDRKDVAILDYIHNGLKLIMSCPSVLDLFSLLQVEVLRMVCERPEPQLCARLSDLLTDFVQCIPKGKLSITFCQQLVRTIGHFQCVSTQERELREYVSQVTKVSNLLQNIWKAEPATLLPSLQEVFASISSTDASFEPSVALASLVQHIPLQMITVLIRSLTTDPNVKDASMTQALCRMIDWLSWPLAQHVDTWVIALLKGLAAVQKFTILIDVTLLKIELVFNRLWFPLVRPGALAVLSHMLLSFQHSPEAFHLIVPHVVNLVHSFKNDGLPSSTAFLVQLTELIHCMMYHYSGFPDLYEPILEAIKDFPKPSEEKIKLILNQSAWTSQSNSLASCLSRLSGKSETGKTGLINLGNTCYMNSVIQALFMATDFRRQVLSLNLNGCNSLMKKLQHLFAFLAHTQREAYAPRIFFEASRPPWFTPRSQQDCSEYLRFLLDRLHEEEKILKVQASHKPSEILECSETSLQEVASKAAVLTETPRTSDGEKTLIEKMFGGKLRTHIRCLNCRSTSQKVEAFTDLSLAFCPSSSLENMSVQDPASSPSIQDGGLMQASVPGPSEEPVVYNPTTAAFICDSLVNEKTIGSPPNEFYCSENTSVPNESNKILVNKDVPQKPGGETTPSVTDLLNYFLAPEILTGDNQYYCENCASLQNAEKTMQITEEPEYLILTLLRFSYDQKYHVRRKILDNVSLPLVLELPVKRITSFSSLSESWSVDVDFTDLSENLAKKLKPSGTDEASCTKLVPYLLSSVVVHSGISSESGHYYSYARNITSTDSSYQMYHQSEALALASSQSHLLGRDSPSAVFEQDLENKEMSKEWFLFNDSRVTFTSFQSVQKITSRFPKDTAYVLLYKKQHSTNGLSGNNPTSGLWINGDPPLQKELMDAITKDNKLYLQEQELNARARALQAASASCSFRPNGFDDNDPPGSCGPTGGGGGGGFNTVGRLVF
Outline: as §1

USP39 = target: T3, USP39 (UniProt Q53GS9)
T3 sequence (whole entry): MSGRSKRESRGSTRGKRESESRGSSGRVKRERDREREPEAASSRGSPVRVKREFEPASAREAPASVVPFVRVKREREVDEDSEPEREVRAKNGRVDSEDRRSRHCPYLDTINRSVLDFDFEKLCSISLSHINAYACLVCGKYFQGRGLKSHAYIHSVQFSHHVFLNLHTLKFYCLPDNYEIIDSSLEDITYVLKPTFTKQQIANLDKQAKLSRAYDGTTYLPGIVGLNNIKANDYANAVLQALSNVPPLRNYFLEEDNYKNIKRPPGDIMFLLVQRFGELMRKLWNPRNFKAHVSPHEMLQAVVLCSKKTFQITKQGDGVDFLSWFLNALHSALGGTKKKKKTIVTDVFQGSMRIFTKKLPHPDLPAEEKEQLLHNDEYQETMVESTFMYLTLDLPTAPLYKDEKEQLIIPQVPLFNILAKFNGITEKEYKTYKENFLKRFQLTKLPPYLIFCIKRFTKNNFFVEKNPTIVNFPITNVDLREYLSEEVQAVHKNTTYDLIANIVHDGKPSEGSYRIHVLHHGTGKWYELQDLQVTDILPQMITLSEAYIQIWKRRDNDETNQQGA
Outline: as §1

USP4 = target: T4, USP4 (UniProt Q13107)
T4 sequence (whole entry): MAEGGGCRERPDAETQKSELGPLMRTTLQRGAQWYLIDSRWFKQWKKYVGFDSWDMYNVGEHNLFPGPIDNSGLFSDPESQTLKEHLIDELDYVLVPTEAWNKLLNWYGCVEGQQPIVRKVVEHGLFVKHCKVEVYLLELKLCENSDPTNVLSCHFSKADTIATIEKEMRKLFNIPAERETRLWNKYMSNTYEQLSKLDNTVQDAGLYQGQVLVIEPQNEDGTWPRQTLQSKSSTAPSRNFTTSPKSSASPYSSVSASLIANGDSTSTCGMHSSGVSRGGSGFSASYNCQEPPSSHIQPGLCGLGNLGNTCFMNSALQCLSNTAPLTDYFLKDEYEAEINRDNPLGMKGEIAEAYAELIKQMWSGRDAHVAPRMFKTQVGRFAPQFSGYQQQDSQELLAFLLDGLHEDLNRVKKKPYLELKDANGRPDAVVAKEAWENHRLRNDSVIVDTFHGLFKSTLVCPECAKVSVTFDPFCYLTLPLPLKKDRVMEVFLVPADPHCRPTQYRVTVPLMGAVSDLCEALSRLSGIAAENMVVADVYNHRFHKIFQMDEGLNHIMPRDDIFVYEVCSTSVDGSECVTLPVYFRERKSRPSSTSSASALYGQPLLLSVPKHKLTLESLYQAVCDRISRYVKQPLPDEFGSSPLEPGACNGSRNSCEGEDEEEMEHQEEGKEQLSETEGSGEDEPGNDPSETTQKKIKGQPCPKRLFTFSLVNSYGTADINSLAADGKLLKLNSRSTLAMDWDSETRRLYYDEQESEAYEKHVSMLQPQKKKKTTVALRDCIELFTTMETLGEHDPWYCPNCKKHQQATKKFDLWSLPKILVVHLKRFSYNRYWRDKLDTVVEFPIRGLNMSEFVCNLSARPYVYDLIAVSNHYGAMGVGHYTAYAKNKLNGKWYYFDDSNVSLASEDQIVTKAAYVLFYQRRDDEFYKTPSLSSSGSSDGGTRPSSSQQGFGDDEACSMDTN
Outline: as §1

Measured: log2 ratio of Biotin-Ahx-Ub-VS probe labelling

USP34, sequence (Q70CQ2 whole entry, the tested form may be a part): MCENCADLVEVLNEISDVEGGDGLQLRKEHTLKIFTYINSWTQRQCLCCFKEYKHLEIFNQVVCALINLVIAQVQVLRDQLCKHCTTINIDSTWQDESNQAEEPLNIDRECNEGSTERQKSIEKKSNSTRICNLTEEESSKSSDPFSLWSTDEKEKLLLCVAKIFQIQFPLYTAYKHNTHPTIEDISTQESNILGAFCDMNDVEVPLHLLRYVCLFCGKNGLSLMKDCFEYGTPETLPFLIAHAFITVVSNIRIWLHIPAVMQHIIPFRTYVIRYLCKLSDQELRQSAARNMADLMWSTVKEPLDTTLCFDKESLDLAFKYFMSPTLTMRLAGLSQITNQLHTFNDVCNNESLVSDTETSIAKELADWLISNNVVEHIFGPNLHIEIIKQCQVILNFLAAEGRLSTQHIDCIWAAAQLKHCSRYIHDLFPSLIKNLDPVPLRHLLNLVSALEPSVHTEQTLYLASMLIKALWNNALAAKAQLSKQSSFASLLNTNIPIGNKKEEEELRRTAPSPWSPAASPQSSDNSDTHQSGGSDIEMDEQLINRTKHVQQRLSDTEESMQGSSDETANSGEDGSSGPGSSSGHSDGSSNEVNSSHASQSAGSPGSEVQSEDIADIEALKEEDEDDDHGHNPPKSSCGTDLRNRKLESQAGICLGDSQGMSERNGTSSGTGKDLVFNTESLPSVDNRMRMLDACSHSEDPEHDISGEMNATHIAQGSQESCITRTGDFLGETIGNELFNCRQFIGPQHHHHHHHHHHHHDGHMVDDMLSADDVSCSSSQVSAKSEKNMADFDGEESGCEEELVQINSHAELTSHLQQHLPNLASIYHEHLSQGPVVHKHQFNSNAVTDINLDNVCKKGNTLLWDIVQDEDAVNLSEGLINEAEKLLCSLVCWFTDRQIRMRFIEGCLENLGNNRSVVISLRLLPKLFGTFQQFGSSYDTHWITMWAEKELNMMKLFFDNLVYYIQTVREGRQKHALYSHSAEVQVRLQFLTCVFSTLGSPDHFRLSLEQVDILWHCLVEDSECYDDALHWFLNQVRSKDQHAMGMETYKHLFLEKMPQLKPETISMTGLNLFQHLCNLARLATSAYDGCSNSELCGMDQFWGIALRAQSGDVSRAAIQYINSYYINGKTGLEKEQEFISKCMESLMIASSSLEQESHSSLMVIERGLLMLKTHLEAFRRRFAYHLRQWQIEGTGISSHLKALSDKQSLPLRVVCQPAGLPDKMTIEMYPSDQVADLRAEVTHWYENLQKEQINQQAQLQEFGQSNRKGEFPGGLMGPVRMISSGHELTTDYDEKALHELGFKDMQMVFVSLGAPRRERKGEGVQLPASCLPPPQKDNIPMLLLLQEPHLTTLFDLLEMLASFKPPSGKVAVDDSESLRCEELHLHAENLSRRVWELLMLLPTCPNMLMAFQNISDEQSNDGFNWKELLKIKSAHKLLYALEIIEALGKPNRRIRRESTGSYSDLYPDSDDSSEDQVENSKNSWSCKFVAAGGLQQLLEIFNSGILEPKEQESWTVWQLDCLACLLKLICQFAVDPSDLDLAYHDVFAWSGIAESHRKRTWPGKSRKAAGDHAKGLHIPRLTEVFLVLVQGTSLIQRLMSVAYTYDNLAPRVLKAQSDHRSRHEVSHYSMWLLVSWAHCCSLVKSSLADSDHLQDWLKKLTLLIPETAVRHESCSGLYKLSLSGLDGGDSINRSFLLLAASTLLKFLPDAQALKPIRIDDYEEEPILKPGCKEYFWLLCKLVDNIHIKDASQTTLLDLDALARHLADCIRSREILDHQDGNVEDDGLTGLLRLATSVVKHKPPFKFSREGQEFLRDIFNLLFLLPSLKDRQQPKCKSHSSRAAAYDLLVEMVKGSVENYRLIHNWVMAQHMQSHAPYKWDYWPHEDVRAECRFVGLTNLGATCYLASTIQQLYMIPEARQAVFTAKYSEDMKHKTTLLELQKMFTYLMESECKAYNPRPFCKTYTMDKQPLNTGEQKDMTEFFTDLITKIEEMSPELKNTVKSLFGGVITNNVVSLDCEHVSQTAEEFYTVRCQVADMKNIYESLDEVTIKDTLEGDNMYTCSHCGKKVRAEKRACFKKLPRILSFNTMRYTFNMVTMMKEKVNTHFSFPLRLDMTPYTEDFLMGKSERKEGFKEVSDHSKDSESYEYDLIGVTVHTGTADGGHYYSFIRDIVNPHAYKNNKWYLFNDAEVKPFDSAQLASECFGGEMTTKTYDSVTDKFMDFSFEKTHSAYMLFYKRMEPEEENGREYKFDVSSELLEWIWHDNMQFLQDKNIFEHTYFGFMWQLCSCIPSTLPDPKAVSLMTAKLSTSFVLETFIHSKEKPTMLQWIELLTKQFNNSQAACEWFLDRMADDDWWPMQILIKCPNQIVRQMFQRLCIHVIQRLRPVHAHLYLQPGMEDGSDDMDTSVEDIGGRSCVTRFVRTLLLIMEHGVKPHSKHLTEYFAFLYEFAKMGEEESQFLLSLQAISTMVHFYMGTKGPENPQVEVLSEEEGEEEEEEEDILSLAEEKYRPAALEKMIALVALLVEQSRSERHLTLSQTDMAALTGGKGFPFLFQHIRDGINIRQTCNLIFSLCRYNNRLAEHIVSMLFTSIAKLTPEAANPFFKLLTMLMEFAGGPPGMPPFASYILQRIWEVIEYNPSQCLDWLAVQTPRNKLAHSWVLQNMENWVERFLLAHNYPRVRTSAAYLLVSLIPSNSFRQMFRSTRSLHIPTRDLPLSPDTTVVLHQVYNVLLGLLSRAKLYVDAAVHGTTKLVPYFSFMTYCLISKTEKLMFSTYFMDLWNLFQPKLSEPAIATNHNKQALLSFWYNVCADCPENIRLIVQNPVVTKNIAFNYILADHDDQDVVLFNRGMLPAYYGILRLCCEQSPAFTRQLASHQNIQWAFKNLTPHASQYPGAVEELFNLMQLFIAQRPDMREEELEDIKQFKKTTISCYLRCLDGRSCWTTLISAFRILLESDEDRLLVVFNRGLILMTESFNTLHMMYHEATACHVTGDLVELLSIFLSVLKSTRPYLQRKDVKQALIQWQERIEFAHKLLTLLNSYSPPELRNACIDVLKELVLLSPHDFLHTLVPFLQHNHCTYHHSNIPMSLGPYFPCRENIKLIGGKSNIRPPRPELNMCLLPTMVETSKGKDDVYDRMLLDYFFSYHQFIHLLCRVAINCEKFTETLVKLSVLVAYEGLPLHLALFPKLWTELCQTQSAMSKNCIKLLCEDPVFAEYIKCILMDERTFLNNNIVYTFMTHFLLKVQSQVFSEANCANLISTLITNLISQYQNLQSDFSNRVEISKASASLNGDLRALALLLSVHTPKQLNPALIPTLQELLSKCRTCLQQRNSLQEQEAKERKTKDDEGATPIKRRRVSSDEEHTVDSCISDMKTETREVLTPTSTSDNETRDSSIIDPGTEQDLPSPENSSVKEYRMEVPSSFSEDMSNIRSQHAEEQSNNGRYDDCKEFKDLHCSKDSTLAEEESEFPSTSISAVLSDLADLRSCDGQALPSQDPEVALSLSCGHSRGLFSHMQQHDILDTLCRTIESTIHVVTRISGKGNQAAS

CN(C)C(=O)c1ccc(NC(=O)CCl)cc1
inactive: USP34 -0.218 | USP36 0.00972 | USP38 -0.0389 | USP39 0.0586 | USP4 -0.323
